Our source for the growth values is PubChem BioAssay (NCI).

Structures are written as SMILES. About 83,000 compounds went through this panel and 20% of them were active in at least one assay; those are over-represented in the sample as a whole.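 Plates (96-well) were seeded with cells, treated with compound at one concentration, and incubated for 48 hours before percent growth was determined.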 Values without a mark were called inactive. Activity calls are given as the source filed them. How the source made its calls: active means growth percent below 10; inactive means the rest.

The first experiment relates to NCI-H322M lung. Nature of the experiment: NCI-60 one-dose screen, 48 h (100 = growth as untreated, 0 = no growth, -100 = all killed). As to conditions: 10 µM unless noted.
In the case of `O=C([C@@H](COCc1ccccc1)N1C(=O)[C@@H](N2C(=O)OC[C@@H]2c2ccccc2)[C@H]1/C=C/c1ccccc1)N1CCC(CCN2CCCCC2)CC1`, the growth was 83.2%.

Regarding `OCCNCCNc1c2ccccc2nc2ccccc12`, the growth was 52.7%.

With `CC[C@H](Nc1ncnc(N)c1C(N)=O)c1nc2cccc(NCc3ccc(C(=O)NO)cc3)c2c(=O)n1-c1ccccc1`, the growth was 86.9%.

On to `CCCCCCCCCc1cc(CN2CCCCC2)c(O)c(CN2CCCCC2)c1`, for which the growth is 88.4%.

Consider `CN1CCN(Cc2ccc(NC(=O)c3cncc(C#Cc4cnc(N)c5cccnc45)c3)cc2C(F)(F)F)CC1`, for which the growth was 26.4%.

In the case of `C=C1CC2(OC1=O)C(=O)N(CCCCCCCCCCCCN1C(=O)C3(CC(=C)C(=O)O3)c3ccccc31)c1ccccc12` (stereo unspecified), the growth is 95.1%.

`Cn1c2ccccc2c2c3c(c4c5ccccc5[nH]c4c21)C(=O)N(N)C3=O`: the growth is 85.1%.

Take `Cn1c2ccccc2c2c3c(c4c5ccccc5n(CCCCCC#N)c4c21)C(=O)N(O)C3=O`: the growth is 48.8%.

For the compound `COC(/C=C/c1ccc([N+](=O)[O-])cc1)OC`, the growth was 101%.

For the compound `O=C(CNC1C2CC3CC(C2)CC1C3)Sc1nnc2sc3ccccc3n12` (stereo unspecified), the growth was 113%.

As for `C=CC[N+]1(CC)CCN=C1CCCCCCCCCCCCCCCCC` (stereo unspecified), the growth was 27.8%.

Consider `CN1CCN(Cc2ccc(NC(=O)c3[nH]ncc3Nc3ccnc4ccsc34)cc2)CC1`, for which the growth is 20%.

Regarding `CN1/C(=C\C=C\C2=[N+](C)c3ccccc3C2(C)C)C(C)(C)c2ccccc21`, the growth was 8.56% (active).

With `CS(=O)(=O)c1ccc(-c2cnc3ccc(-c4cccc(S(C)(=O)=O)c4)nn23)cc1`, the growth is 32.8%.

Take `COc1ccc(C/C(C)=C(\c2ccc(OCCN3CCCCCC3)cc2)c2ccc(OC(=O)C3CCCCC3)cc2)cc1`: the growth was 73.5%.

A further experiment relates to HOP-62 NSCLC. The description is as above. As to conditions: 10 µM unless noted.
Take `CNC(=O)c1cc(Oc2ccc3nc(NC(=O)Nc4ccc(CN5CCOCC5)c(C(F)(F)F)c4)sc3c2)ccn1`: the growth is 44.6%.

As to `Cc1cc(N/N=C/c2nc(-c3ccc(Cl)cc3)oc2C)c2cc(Br)ccc2n1`, the growth is 100%.

On to `COc1cc(-c2cc(-c3nc4ccc(Cl)cc4[nH]3)[nH]n2)cc(OC)c1OC`, for which the growth is 40.1%.

Consider `COc1ccc(-c2cc(-c3cccnc3)nc3sc4c(=O)n(-c5ccc(C)cc5)cnc4c23)cc1OC`, for which the growth is 98.4%.

Take `CN(C)c1ccc(/C=C\C2=[N+](C)c3ccccc3C2(C)C)cc1`: the growth was 13.6%.

For the compound `COc1ccc(-c2cc(-c3cccnc3)nc3sc4c(=O)n(-c5ccc(C)cc5)nnc4c23)cc1OC`, the growth was 95.5%.

With `COc1ccc(C/C(C)=C(\c2ccc(Cl)cc2)c2ccc(OCCN3CCCCCC3)cc2)cc1`, the growth was 97.4%.

Take `O=C1C=CC(=O)N1c1ccc(Cc2ccc(N3C(=O)C=CC3=O)cc2)cc1`: the growth is 90.5%.

For `CN1CCN(Cc2ccc(NC(=O)c3[nH]ncc3Nc3ncnc4[nH]ccc34)cc2)CC1`, the growth was 14.1%.

`O=C(Nc1ccc(Oc2ccc(F)cc2)c(Cl)c1)c1cccnc1`: the growth was 106%.

As for `OC(c1cccc(C(F)(F)F)c1)c1cnccc1NC1CCCCCC1` (stereo unspecified), the growth was 74.4%.

On to `NS(=O)(=O)c1ccc(Nc2nc3n[nH]c(Nc4ccccc4)c3c(=O)[nH]2)cc1`, for which the growth was 90.8%.

In the case of `O=C1/C(=C/c2ccccc2)CN(CCC(=O)N2C/C(=C\c3ccccc3)C(=O)/C(=C/c3ccccc3)C2)C/C1=C\c1ccccc1`, the growth is 118%.

In the case of `CN1CCN(Cc2ccc(NC(=O)c3[nH]ncc3Nc3ncnc4c3CCC4)cc2)CC1`, the growth was 22.6%.

With `O=C1C(=O)N(CCCCn2cc(CO)nn2)c2ccccc21`, the growth was 96.3%.

`Cc1cc(Nc2nc(N3CCN(C)CC3)nc3ccccc23)n[nH]1`: the growth was 81.4%.

In the case of `CC(=O)C1=C(O)C=C2Oc3c(C(=O)/C=C/c4cc(Cl)cc(Cl)c4)c(O)c(C)c(O)c3[C@]2(C)C1=O`, the growth is -42.5% (active).

As for `O=C(Nc1ccc(CN2CCOCC2)cc1)c1[nH]ncc1Nc1ncnc2sccc12`, the growth was 20.1%.

Regarding `COc1cc(-c2c3sc(=O)[nH]c3nc3c2c(=O)[nH]n3C(C)C)cc2c1OCO2`, the growth was 107%.

`O=C1/C(=C/c2ccc(Cl)c(Cl)c2)CN(C(=O)CCN2CCC(=NO)CC2)C/C1=C\c1ccc(Cl)c(Cl)c1`: the growth was -88.2% (active).

As to `CCN(CC)CCCC(C)Nc1ccnc2c(OC)cccc12` (stereo unspecified), the growth was 108%.
